# Results reported in PubChem BioAssay (Tox21).
# Inconclusive results are not listed. Values without a mark were called inactive. Calls come from the whole dose curve; as a rule, active = well fitted cell-killing curve with a large enough effect in the repeat runs; inconclusive = weak or mixed curves, or effect the other way; inactive = flat fitted curve, though single readings scatter.
# Assay: qHTS RealTime-Glo MT Cell Viability Assay in HEK293 cells - 8 hour (AID 1224887); note: top concentration of the series differs between compounds; nearly all actives have a fitted effect of over 50% in size
# Settings: RealTime-Glo luminescence; series mostly up to 76.8 µM; activity change, negative = cytotoxicity: at the top concentration
# Source text: U.S. Tox21 Program National Center for Advancing Translational Sciences [NCATS] NIH Chemical Genomics Center [NCGC] U.S. Environmental Protection Agency [EPA] National Institutes of Environmental Health Sciences [NIEHS] National Toxicology Program [NTP] U.S. Food and Drug Administration [FDA] Tox21 Assay Overview: Measure of cell viability is critical in the cell-base assay. Analysis of cell viability is necessary for the characterization of cell responses to cytotoxic drugs and environmental stress. A RealTime-Glo MT Cell Viability Assay to monitor cell viability in real time of continues cell culture during 40 hours of compound treatment was used to screen Tox21 10K library compounds in Hek293 cells. The RealTime-Glo MT Cell Viability Assay is a nonlytic, homogeneous, bioluminescent method to measure cell viability in real time using a simple, plate-based method. The assay involves adding NanoLuc luciferase and a cell-permeant prosubstrate to cells in culture. Viable cells reduce the proprietary prosubstrate to generate a substrate for NanoLuc luciferase. This substrate diffuses from cells into the surrounding culture medium, where it is rapidly used by the NanoLuc Enzyme to produce a luminescent signal. The signal correlates with the number of viable cells, making the assay well suited for cytotoxicity studies.
# Tox21 Assay Protocol Summary: The mixture of Hek293 cell suspension and reagents were dispensed at 600cells/6 ul/well in 1536-well tissue culture treated black solid bottom plates using a Multidrop dispenser. After the assay plates were incubated at a 37 C/5% CO2 incubator for 5 hours, 23 nL of compounds dissolved in DMSO, positive and negative controls was transferred to the assay plate by a pintool work station. The plates were incubated at 37 C for 40 hours. The luminescence intensity were measured at 0h, 8h, 16h, 24h, 32h and 40h time points using ViewLux plate reader during compound treatment.
# % is set by controls: 0 for no effect and ±100 for the full control effect.
row,Structure (SMILES),"activity change, negative = cytotoxicity"
1,O=C(O)/C=C/c1ccc(O)c(O)c1,0.554%
2,CC[C@H]1OC(=O)[C@H](C)[C@@H](O[C@H]2C[C@@](C)(OC)[C@@H](O)[C@H](C)O2)[C@H](C)[C@@H](O[C@@H]2O[C@H](C)C[C@H](N(C)C)[C@H]2O)[C@](C)(O)C[C@@H](C)/C(=N\OCOCCOC)[C@H](C)[C@@H](O)[C@]1(C)O,-5.79% [at 35.3 µM]
3,BrC(Br)C(Br)Br,-5.3%
4,O=C(O)CCS,9.8%
5,CCCCCCCCCCCCCOC(=O)CCSCCC(=O)OCCCCCCCCCCCCC,-5.3% [at 15.8 µM]
6,CC(C)(O)c1coc(S(=O)(=O)NC(=O)Nc2c3c(cc4c2CCC4)CCC3)c1,2.07%
7,CC(C)(C)S,-0.688%
8,[Cl][Nd]([Cl])[Cl],0.494%
9,O=C(O)CCC(=O)c1ccc(-c2ccccc2)cc1,6.41% [at 35.3 µM]
10,O=C(O)CCC(=O)OC[C@@H](NC(=O)C(Cl)Cl)[C@H](O)c1ccc([N+](=O)[O-])cc1,3.38% [at 35.3 µM]
11,Cc1cc([N+](=O)[O-])ccc1N,-19.1%
12,C1CCCCC1,-0.482%
13,COC(=O)c1sccc1S(N)(=O)=O,0.034%
14,CC(=O)C(C)=O,8.23%
15,CCN(CC)C(=O)N1CCN(C)CC1,10% [at 35.3 µM]
16,COc1ccc(N)c([N+](=O)[O-])c1,-17.7%
17,CS(=O)(=O)c1ccc([C@@H](C[C@H]2CCC(=O)C2)C(=O)Nc2cnccn2)cc1Cl,4.14%
18,Cc1ccc(N(CC2=NCCN2)c2cccc(O)c2)cc1,-5.62% [at 35.3 µM]
19,CC[C@H]1OC(=O)[C@H](C)[C@@H](O[C@H]2C[C@@](C)(OC)[C@@H](O)[C@H](C)O2)[C@H](C)[C@@H](O[C@@H]2O[C@H](C)C[C@H](N(C)C)[C@H]2O)[C@](C)(O)C[C@@H](C)CN(C)[C@H](C)[C@@H](O)[C@]1(C)O,0.967% [at 35.3 µM]
20,c1ccc(CCCc2ccncc2)cc1,-26.9%

row,Structure (SMILES),"activity change, negative = cytotoxicity"
1,O=C1CC[C@@H](C(=O)O)N1,2.6% [at 35.3 µM]
2,CCCCCCCCCCCCCC(=O)OCC(O)CO (stereo not given),0.139%
3,CCCCCCCC/C=C/C(=O)O,6.59% [at 35.3 µM]
4,CC(C)(C)CCCCCCOC(=O)c1ccccc1C(=O)OCCCCCCC(C)(C)C,-1.08%
5,CCCCCc1ccco1,2.82% [at 35.3 µM]
6,O=c1[nH][nH]c(=O)c2cc([N+](=O)[O-])ccc12,-6.65%
7,CC(=O)OCCC(C)CC(C)(C)C (stereo not given),10.3%
8,O=C1c2ccccc2C(=O)c2c(O)ccc(O)c21,-15.4%
9,COc1ccc(-c2cc(C(F)F)nn2-c2ccc(S(N)(=O)=O)cc2)cc1F,-23% [at 35.3 µM]
10,CC(C)CC(O)CC(C)C,3.84%
11,CCCCOC(=O)CCCCC(=O)OCCCC,-1.8%
12,O=c1[nH]c2cc(C(F)(F)F)c(N3CCOCC3)cc2n(CP(=O)(O)O)c1=O,13.7% [at 35.3 µM]
13,N[C@@H](Cc1cc(I)c(O)c(I)c1)C(=O)O,1.77% [at 35.3 µM]
14,O=C(Nc1ccc(C(=O)O)c(O)c1)c1ccccc1,7.21% [at 35.3 µM]
15,CC[C@@H](CO)NCCN[C@@H](CC)CO,4.01% [at 35.3 µM]
16,Nc1ccn([C@H]2CS[C@@H](CO)O2)c(=O)n1,-2.83%
17,CCOC(=O)c1ccc(NC(=O)CN2CCCCC2)cc1,-10.4% [at 35.3 µM]
18,O=C(O)CO,19.1%
19,COC1CCC=CO1 (stereo not given),15.9%
20,COc1ccc(-n2nc(C(F)F)cc2-c2ccc(S(C)=O)cc2)cc1 (stereo not given),-13.3%
